Screening data: PubChem BioAssay, National Center for Advancing Translational Sciences (NCATS)
Only some compounds are listed: those with a hit (about 8.6% of all), similar ones and a draw of the others.
Marburg entry: Marburg virus entry inhibition. actives 6.5% (n = 18,000). Potency, µM (top dose mostly 49.2 µM), most hits filed as inhibitors. Marburg virus pseudotype entry/binding inhibition, cell-based. AID 720532
Lassa entry: inhibitors of Lassa virus binding or entry into cells | Lassa virus pseudotyped entry inhibition, cell-based qHTS | Potency, µM (titrated, usually from 49.2 µM), most hits filed as inhibitors | actives 4.1% (n = 18,000)
Of the large screens only hits and unclear results are named; the others gave an inactive call; ! = repeats disagree. The call rests on the fitted dose curve; tested in HEK293 cells.

C=CCOC(=O)C(C(C)=O)[C@@H](NC(=O)OC)c1cccc(C(F)(F)F)c1 (stereo partly specified)	none
CC1=C(C(=O)OC(C)C)C(c2cccc([N+](=O)[O-])c2)C(C(=O)OC2CN(C(c3ccccc3)c3ccccc3)C2)=C(N)N1 (stereo unspecified)	none
COc1cc2c(c(OC)c1OC)C(c1ccc3c(c1)OCO3)CC(=O)O2 (stereo unspecified)	none
COC(=O)c1ccc(CN2CCC3(CCC(CNC(=O)c4ccccc4)O3)CC2)cc1 (stereo unspecified)	none
C=C1C2CC[C@@]3(C)C(c4ccoc4)OC(=O)C[C@@]13OC1CC(=O)C(C)(C)C(CC(=O)OC)[C@]12C (stereo partly specified)	none
O=C1NC(=O)[C@H]2[C@@H]1[C@@H]1C=C[C@H]2C1	none
C#C[C@@]1(OC(C)=O)CC[C@@H]2[C@@H]3CCC4=C[C@@H](OC(C)=O)CC[C@H]4[C@H]3CC[C@]21C	none
Oc1ccc(Cl)c2cccnc12	none
CNc1ccc2oc(C[C@H]3O[C@]4(CC[C@H]3C)O[C@H]([C@H](C)C(=O)c3ccc[nH]3)[C@H](C)C[C@H]4C)nc2c1C(=O)O	Marburg entry 4.5µM, Lassa entry 3.5µM
O=S(=O)(O)c1ccc2c(c1)-c1nc-2nc2[nH]c(nc3nc(nc4[nH]c(n1)c1ccc(S(=O)(=O)O)cc41)-c1ccc(S(=O)(=O)O)cc1-3)c1ccc(S(=O)(=O)O)cc21	Marburg entry 1.3µM, Lassa entry inconclusive
COc1ccc(-c2nc3c(c4c2C[C@H](c2ccccc2)OC4)CN(C(=O)N[C@@H](C)C(=O)OC(C)C)CC3)c(C)c1	Marburg entry inconclusive
C[C@H]1[C@H]2CC[C@H]3C4CC=C5C[C@@H](N(C)C)CC[C@]5(C)C4CC[C@]23CN1C (stereo partly specified)	Marburg entry 11µM
CNc1ccc2oc(C[C@@H]3OC4(CC[C@@H]3C)O[C@H](C(C)C(=O)c3ccc[nH]3)[C@H](C)C[C@H]4C)nc2c1C(=O)O (stereo partly specified)	Marburg entry 5.6µM, Lassa entry inconclusive
COc1ccc(CN2CCC3(CCC(CNC(=O)C4CCCO4)O3)CC2)c(C)c1C (stereo unspecified)	Marburg entry 1.3µM
COc1ccccc1-n1cc(C(=O)NCCN2Cc3ccccc3OC(c3ccsc3)C2)cn1 (stereo unspecified)	none
CC(CN(C)C)CN1c2ccccc2S(=O)(=O)c2ccccc21 (stereo unspecified)	Marburg entry inconclusive
C[N+]1(C)[C@@H]2CC[C@H]1CC(OC(=O)c1c[nH]c3ccccc13)C2 (stereo partly specified)	none
Cc1nc2ccccc2nc1CN1CCOc2ccc(C3(O)CCN(c4ccccc4F)CC3)cc2C1	Lassa entry inconclusive
COC(=O)C1=C[C@@H]([C@@H](C)[C@H](OC)c2ccccc2Br)[C@@H]2OCC[C@H]12	none
CC(C)c1c(C(=O)N(C)Cc2cccc3ncccc23)cnn1-c1nccc(-c2ccccc2F)n1	Lassa entry inconclusive
CCCCCCCCCCCCCCCC(=O)OCCC1CCN(CCCN2c3ccccc3Sc3ccc(S(=O)(=O)N(C)C)cc32)CC1	none
COc1ccc(OC)c(-c2ccc(O)c(CN3CCc4c([nH]c5ccccc45)C3)c2)c1	Marburg entry 13µM, Lassa entry inconclusive
COc1ccc(C(OCCN2CCC[C@@H](C(=O)O)C2)(c2ccc(OC)cc2)c2ccc(OC)cc2)cc1	Lassa entry 6.3µM
COC(=O)C1=C(C)N(Cc2ccccc2)C(=NCc2ccc3c(c2)OCO3)NC1CCc1ccccc1 (stereo unspecified)	none (no result: Lassa entry)
COc1ccc2ccccc2c1CN1CCC2(CCC(CNC(=O)c3ccccc3)O2)CC1 (stereo unspecified)	Marburg entry 13µM
O=S1(=O)CCSCCN1Cc1ccc(Cl)cc1	none
Cc1ccc2c(-c3ccnc(Nc4cccc(C(F)(F)F)c4)n3)c(-c3ccccc3)nn2n1	Marburg entry 4µM (no result: Lassa entry)
C[C@H]1CCCC=CC2C[C@H](O)C[C@@H]2[C@H](O)C=CC(=O)O1 (stereo partly specified)	Marburg entry 35µM, Lassa entry inconclusive
CCN(CC)CCNC(=O)COc1ccc(Cl)cc1	none
CON=C1C[C@]2(C[C@@H]3C[C@@H](C/C=C(\C)C[C@@H](C)/C=C/C=C4\CO[C@@H]5[C@H](O)C(C)=C[C@@H](C(=O)O3)[C@]45O)O2)O[C@H](/C(C)=C/C(C)C)[C@H]1C	Marburg entry 28µM, Lassa entry 32µM
Cc1cc(OCc2cn(CC(=O)c3ccc(O)cc3)nn2)cc(C)c1C	Lassa entry inconclusive
C=CC[C@@]1(c2ccc(OC)cc2)Oc2ccccc2C2=NCCN=C21	Marburg entry inconclusive
CC1=CC[C@@H](COc2ccccc2)O[C@@]2(C1)C(=O)N(Cc1ccccc1C(F)(F)F)c1ccccc12	none
O=C1NC2CCCCN2C12CCN(CCCN1c3ccccc3CCc3ccc(Cl)cc31)CC2 (stereo unspecified)	Marburg entry 7.1µM, Lassa entry 28µM
CCN(CC)CCOCCOC(=O)C(CC)(CC)c1ccccc1	Marburg entry 22µM, Lassa entry inconclusive
Cc1ccc(NC(=O)c2ccoc2)cc1-c1ccc(C(=O)NCC2CC2)cc1	Lassa entry inconclusive
COc1ccc(-c2cc3c(N)ncnc3o2)cc1	none
CC=Cc1cc2ccccc2c2c(C(=O)OC)c(C(=O)OC)c(C(=O)OC(C)(C)C)n12	Marburg entry inconclusive
COC(=O)[C@@]1(C=C2c3ccc(F)cc3[C@@H](OC)[C@@H]2C)[C@@H]2C=CC[C@@H]21	Marburg entry inconclusive
CCCCCCN1CCN(C2CN(CCc3ccccc3)S(=O)(=O)C2)CC1 (stereo unspecified)	none
CCC[C@H]1CN(c2ccccc2)C(=O)[C@H]1CC(=O)Nc1ccccc1	none
COc1ccc(C2Sc3ccccc3N(CCN(C)C)C(=O)[C@@H]2OC(C)=O)cc1 (stereo partly specified)	Marburg entry inconclusive
CC1=C[C@@H](COCc2ccccc2)O[C@@]2(C1)C(=O)Nc1cccc(Br)c12	none
C=C(C)C(=O)OC[C@H]1CN2[C@H](c3ccc(Br)cc3)[C@H](C)CC[C@H]2C(=O)O1	Marburg entry inconclusive
C[C@@H](c1ccccc1)N1C(=O)[C@@H]2[C@H]3[C@H](O)[C@H](O)CC(=NNC(=O)OCc4ccccc4)[C@@H]3CC[C@H]2C1=O	none
CC(=O)OC[C@H]1O[C@H](CCON=C[C@@H](C)[C@H](OCc2ccccc2)C(C)C)C=C[C@@H]1OC(C)=O	none
